Source: PubChem
MCF10A rerep: induces DNA re-replication in MCF 10a normal breast cells; AID 624296; 350,000 compounds, 2.9% hits; MCF 10A DNA re-replication, Hoechst nuclear intensity, 48 h; Potency, µM (highest dose often 46.1 µM), hits mostly activators; further: nearly all actives have a fitted effect of over 50% in size
ELG1 DNA repair: ELG1-dependent DNA repair inhibition; HEK293T ELG1-luciferase reporter, luminescence, 16 h; DNA damage induced by 5-fluorouridine; Potency, µM (titrated, usually from 46.1 µM), hits mostly inhibitors; 330,000 compounds, 2.3% hits; AID 504467; further: nearly all actives have a fitted effect of over 55% in size
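HEK293T cells expressing luciferase-tagged ELG1 (2,000/well) received 5-Fluorouridine plus compound or DMSO for 16 hr at 37 °C. Luciferase was read by ONE-Glo luminescence after 30 min at room temperature.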
SW480 rerep: DNA re-replication induction in SW480 cells | SW480 DNA re-replication, Hoechst DNA content imaging, 48 h | Potency, µM (titrated, usually from 46.1 µM), hits mostly activators | 340,000 compounds, 1.8% hits; further: nearly all actives have a fitted effect of over 55% in size
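Compounds, transferred as 23 nL by pin tool, were incubated with cells for 48 hr; DNA content per nucleus was then quantified by Hoechst staining and fluorescence plate imaging.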
p53 reactivation: restores transcriptional activity of mutant p53; Potency, µM (doses to about 92.2 µM), most hits filed as activators; H1299 p53-A138V BP100-luciferase reporter, luminescence, 24 h; 320,000 compounds, 0.063% hits; further: nearly all actives have a fitted effect of over 45% in size
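p53-null H1299 cells stably carrying temperature-sensitive p53-A138V and a BP100-luciferase reporter were pinned with compounds (4-point, 1:5 series) and held 24 hrs at 37 deg C. Luminescence was read 10 min after detection reagent.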
A-T KAP1 phos: candidate therapy for ataxia-telangiectasia; F2112 A-T fibroblasts, KAP-1 phosphorylation AlphaLISA; neocarzinostatin DNA damage 30 min before lysis; Potency, µM (doses to about 57.5 µM), most hits filed as activators; 320,000 compounds, 0.19% hits; AID 485349; further: nearly all actives have a fitted effect of over 45% in size
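hTERT-immortalized A-T patient fibroblasts (F2112), 500 cells/well in OPTI-MEM, 1% FBS, got compounds for 60 min, then NCS for 30 min at 37C. Lysates were then assayed for phospho-KAP-1 by AlphaLISA (anti-pKAP1 donor, anti-KAP1 acceptor beads), 6 hr at 25C.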
ELG1 genotoxic: inducers of genotoxicity in HEK293T ELG1-luciferase cells; HEK293T ELG1-luciferase reporter, luminescence, 16 h; Potency, µM (series often up to 46 µM), most hits filed as activators; 330,000 compounds, 1.3% hits; AID 504466; further: nearly all actives have a fitted effect of over 60% in size
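HEK293T cells expressing luciferase-tagged ELG1 were treated with compound or DMSO for 16 hr at 37°C. Luciferase activity was then read after 30 min with ONE-Glo at room temperature; rising signal flags genetic stress.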
Large screens that a line does not name were inactive. Hits are enriched below; roughly 7.1% of the tested compounds scored in any of these assays. The call rests on the fitted dose curve; in most records, active means well fitted curve in the direction sought with a large enough effect; inconclusive means small, poorly fitted or top-dose-only effect, or another doubt; inactive means no such curve, though single readings can be large; an effect the other way counts as inactive or inconclusive.

COc1ccc(N2CCN(C(=O)c3ccc(C)c(NC(=O)C4=C(C)OCCS4)c3)CC2)cc1	ELG1 DNA repair inconclusive
N=c1n(CCN2CCCCC2)c2ccccc2n1CC(=O)c1ccc(Cl)c(Cl)c1	MCF10A rerep 10.3µM, ELG1 DNA repair inconclusive, SW480 rerep inconclusive, A-T KAP1 phos 35.5µM
Cn1c(=O)n(C/C=C/c2ccccc2)c(=O)c2c1nc1n2CCCN1Cc1ccccc1	ELG1 DNA repair 21µM
NC(=O)c1ccccc1NC(=O)/C=C/c1ccc(Cl)cc1	ELG1 DNA repair inconclusive, ELG1 genotoxic 3.7µM
O=C(c1ccc(F)cc1)[C@@H]1[C@@H](C(=O)c2ccccc2)[C@@]2(C(=O)Nc3ccccc32)[C@H]2c3ccccc3C=CN12	p53 reactivation inconclusive (no result: MCF10A rerep, SW480 rerep)
CC(=O)c1ccc(S(=O)(=O)N(C)CC(=O)Nc2ccc(C)cc2)cc1	p53 reactivation inconclusive
c1ccc(Nc2ccccc2Nc2ccccn2)nc1	none
S=C(Nc1ccc2c(c1)OCCO2)Nc1ccccc1Cl	ELG1 DNA repair inconclusive, ELG1 genotoxic inconclusive
COc1ccc(N2CCN(C(=O)COC(=O)CCOc3ccc(C)cc3)CC2)cc1	none
N=c1n(CC(=O)c2cccs2)c2ccccc2n1Cc1ccccc1	ELG1 DNA repair 7.3µM
Cc1[nH]c(=O)nc(NN=Cc2ccc(Cl)cc2)c1C(=O)Nc1ccc(Cl)cc1	SW480 rerep inconclusive (no result: ELG1 DNA repair, p53 reactivation, A-T KAP1 phos, ELG1 genotoxic)
O=C(CCS(=O)(=O)Cc1ccccc1)N1CCN(Cc2ccccc2)CC1	MCF10A rerep 10.3µM
O=C(NCc1ccccc1)c1csc2c1CCCC2	none
O=C(Nc1nc(-c2ccccn2)cs1)c1cc(Cl)ccc1[N+](=O)[O-]	ELG1 DNA repair inconclusive, SW480 rerep inconclusive, p53 reactivation 35µM
CN(CCO)c1nc(N)c2c(N)nc3c(c2c1C#N)CC(=O)N3C1CCCC1	none (no result: MCF10A rerep, SW480 rerep)
CC1(C(=O)O)CCC(C(=O)Nc2ccc(OC(F)(F)Cl)cc2)C1(C)C (configuration not stated)	none
CCOc1ccc(C(C)NC(=O)Cc2ccccc2)cc1OCC (configuration not stated)	SW480 rerep 14.6µM
Cc1ccc(C(=O)COC(=O)c2ccc3c(c2)C(=O)N(c2cccc4ncccc24)C3=O)cc1C	MCF10A rerep 16µM
CCN(CC(=O)Nc1ccc(NC(C)=O)cc1)C(=O)C1CCCC1	none
CC(=O)C[C@@H](O)CC(=O)[C@@H]1OC(=O)CCCCCCCCc2ccccc21	none
CC(C)(C)c1cc(CCC(=O)NCCc2ccccn2)cc(C(C)(C)C)c1O	ELG1 DNA repair inconclusive
Cc1noc(C)c1S(=O)(=O)N(CC(=O)NC(C)c1ccccc1)c1ccc(C(C)C)cc1 (configuration not stated)	SW480 rerep inconclusive
CC(Oc1ccc(Cl)cc1Cl)C(=O)Nc1ccc2oc(-c3ccncc3)nc2c1 (configuration not stated)	MCF10A rerep 9.2µM, ELG1 DNA repair inconclusive, SW480 rerep inconclusive
O=C(N/C(=C/c1ccccc1F)C(=O)N1CCCCC1)c1ccccc1	none
CC(=O)[C@@H]1[C@@H](C(=O)c2ccc(F)cc2)[C@]2(C(=O)Nc3ccccc32)[C@H]2C=Cc3cc(F)ccc3N12	MCF10A rerep 21µM, SW480 rerep inconclusive
Cc1cnc(=O)[nH]c1SCc1ccccc1F	MCF10A rerep inconclusive
COc1cccc(C(=O)Nc2nnc(S(=O)(=O)N(C)Cc3ccccc3)s2)c1	SW480 rerep 12µM
CN(C)S(=O)(=O)c1cccc(NC(=O)c2ccc(COc3ccccc3)cc2)c1	MCF10A rerep inconclusive, ELG1 DNA repair 12µM
Cc1ccc(S(=O)(=O)Nc2cc3c4c(c2)CCC(=O)N4CCC3)cc1	MCF10A rerep 9.2µM, ELG1 DNA repair inconclusive
